A549 viability – Nrf2 qHTS screen for inhibitors: counterscreen for cytotoxicity; A549 ARE-Fluc cells, CellTiter-Fluor viability, 18-24 h; Potency, µM (series often up to 46 µM), hits mostly inhibitors; 390,000 tested, 0.16% active; AID 504648, 2011
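Cytotoxicity counterscreen: CellTiter-Fluor fluorescence was measured in A549 ARE_Fluc cells after 18-24 h of compound exposure in a concentration series. The subsequent BugLite luminescent read reports ARE-luciferase activity.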
Nrf2 activator – qHTS of Nrf2 Activators | 410,000 tested, 0.31% active | AID 624171, 2012 | Potency, µM (top dose mostly 46.1 µM), hits mostly activators | AREc32 ARE-luciferase reporter (MCF7-derived line), luminescence, 24 h; further: nearly all actives have a fitted effect of over 65% in size
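AREc32_Fluc, 1000 cells/well, OPTI-MEM + 5% FBS, o/n 37 deg C 5% CO2; 23 nL cpd by pin tool, 24 hr; Steady-Glo 30 min RT, luminescence.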
mIDH1 inhibitor – qHTS for Inhibitors of mutant isocitrate dehydrogenase 1 (IDH1): qHTS; Isocitrate dehydrogenase [NADP] cytoplasmic (Homo sapiens), O75874; IDH1-R132H enzyme, NADPH consumption, diaphorase/resazurin fluorescence; Potency, µM (series often up to 76.6 µM), most hits filed as inhibitors; 390,000 tested, 0.093% active; AID 602179, 2012; further: nearly all actives have a fitted effect of over 65% in size
Target sequence (O75874 whole entry R132H, stated change not applied): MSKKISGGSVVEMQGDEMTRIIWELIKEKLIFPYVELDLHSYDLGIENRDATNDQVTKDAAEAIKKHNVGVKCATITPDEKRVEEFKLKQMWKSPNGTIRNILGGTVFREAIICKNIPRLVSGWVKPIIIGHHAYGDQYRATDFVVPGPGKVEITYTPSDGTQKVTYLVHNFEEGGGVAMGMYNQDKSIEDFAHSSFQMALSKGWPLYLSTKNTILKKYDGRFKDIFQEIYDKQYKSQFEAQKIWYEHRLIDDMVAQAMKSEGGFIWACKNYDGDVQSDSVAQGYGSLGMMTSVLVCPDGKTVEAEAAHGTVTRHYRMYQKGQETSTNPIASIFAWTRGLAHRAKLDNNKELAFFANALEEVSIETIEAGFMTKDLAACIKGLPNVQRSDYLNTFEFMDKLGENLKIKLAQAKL
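IDH1-R132H (0.5 ug/mL) preincubated 30 min with compound, then NADPH (0.016 mM) and alpha-KG (2 mM) added; 80 min at RT, pH 7.5. Remaining NADPH coupled via diaphorase/resazurin to fluorescence (540/590 nm); concentration-response curves normalized to no-enzyme control.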
ELG1 repair inh – qHTS screen for small molecules that inhibit ELG1-dependent DNA repair in human embryonic kidney (HEK293T) cells expressing luciferase-tagged ELG1; HEK293T ELG1-luciferase reporter, luminescence, 16 h; DNA damage induced by 5-fluorouridine; Potency, µM (doses to about 46.1 µM), actives largely listed as inhibitors; 330,000 tested, 2.3% active; AID 504467, 2011; further: nearly all actives have a fitted effect of over 55% in size
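DMSO vehicle served as the neutral condition. Each well held 2,000 cells given 5-fluorouridine plus compound; after 16 hr at 37 °C/5% CO2, ONE-Glo was added and luciferase measured 30 min later.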
Nrf2 block – Nrf2 qHTS screen for inhibitors; A549 ARE-Fluc reporter, luciferase luminescence, 18-24 h; Potency, µM (doses to about 46 µM), usual class: inhibitors; 360,000 tested, 2.1% active; further: nearly all actives have a fitted effect of over 60% in size
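Concentration-response testing used A549 ARE_Fluc cells at 5000 cells/well. Following an 18-24 h compound incubation, viability was read by fluorescence (Ex 405/Em 525) and luciferase output by luminescence.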
Hits are given with their value; n = inactive; u = inconclusive; x = no result given; [ ] = remark or other dose. Shown are actives, neighbours in structure and some others; about 3.8% of the full set was active somewhere. The call rests on the fitted dose curve; in most records, active means well fitted curve in the direction sought with a large enough effect; inconclusive means small, poorly fitted or top-dose-only effect, or another doubt; inactive means no such curve, though single readings can be large; an effect the other way counts as inactive or inconclusive.

SMILES	A549 viability	Nrf2 activator	mIDH1 inhibitor	ELG1 repair inh	Nrf2 block
CCOc1ccccc1NC(=O)c1ccc(NC(=O)c2ccco2)cc1	n	n	n	u	23µM
O=C1C(NS(=O)(=O)c2cccs2)=C(N2CCN(c3cccc(Cl)c3)CC2)C(=O)c2ccccc21	u	n	n	n	21µM
Cn1c(=O)c2c(nc(OCc3cccnc3)n2Cc2c(F)cccc2Cl)n(C)c1=O	n	n	n	n	n
O=C(Nc1ccnn1C1CCN(CCCC2CCCC2)CC1)c1ccccc1Cl	n	n	n	n	n
N#Cc1ccccc1Cn1c(=O)n(CCCC(=O)NCc2ccccc2Cl)c(=O)c2ccccc21	n	n	n	x	u
CN(Cc1nc(Cc2ccccc2F)no1)Cc1cccc2ncccc12	n	n	n	u	18µM
O=C(NNC(=O)c1ccc(F)cc1)c1ccncc1	n	n	n	n	n
COc1cc(C#Cc2c(-c3cncn3C)n(C)c3ccc(-c4ccc5[nH]ccc5c4)cc23)cc(OC)c1	u	n	n	u	n
C1=C(c2ccccc2)Nc2ncnn2C1c1ccccc1 (stereo not given)	n	7.1µM	n	x	n
Cc1csc(NC(=O)CCc2c(C)nc3cc(-c4ccc(Cl)cc4)nn3c2C)n1	n	n	n	u	1.46µM
CCC(C)NC(=O)c1cc2n(n1)CCCN(Cc1ccc(C)cc1)C2=O (stereo not given)	n	n	n	x	x
COc1cc(OC)c(NC(=O)CN2C(=O)CCn3nc(-c4cccn4C)cc32)cc1Cl	n	n	n	x	x
COc1cccc(N2CCN(CC(=O)Nc3ccc(SC(F)F)cc3)CC2)c1	n	n	n	n	n
Cc1c(C(=O)N2CCN(c3ccccn3)CC2)oc2c1C(=O)CC(C)(C)C2	n	n	n	u	n
COc1ccc(NC(=O)Cc2ccc(C)c(C)c2)cc1S(=O)(=O)N1CCCCC1	n	n	n	25.9µM	u
CCOC(=O)c1nc(Nc2ccc(N3CCC(C)CC3)cc2)c2ccccc2n1	n	n	n	5.8µM	u
CCn1c(CNC(=O)COc2ccc(C(C)C)cc2)nnc1SCC(=O)Nc1ccccc1C(C)C	n	n	n	u	16µM
CCOC(=O)c1csc(NC(=O)c2ccc(OCC)cc2)n1	n	n	n	u	21µM
CCCCCCCC[n+]1c(C)n(-c2ccccc2)c2ccc(NC(C)=O)cc21	n	n	n	u	12µM
COc1cc2c(cc1NC(=O)CSc1nc3ccccc3[nH]1)oc1ccccc12	u	n	n	u	18.4µM
CCC(C)NC(=O)CSc1nc2cc3c(cc2c(=O)n1CCCC(=O)NCc1ccc2c(c1)OCO2)OCO3 (stereo not given)	n	n	n	x	x
c1ccc(C(Cc2nc(-c3ccncc3)no2)c2ccccc2)cc1	n	n	n	n	8.2µM
Cc1ccc(Cn2c(=O)c3cccnc3n(CC(=O)Nc3cccc(C(F)(F)F)c3)c2=O)cc1	n	n	n	n	5.8µM
CCN(CC)S(=O)(=O)c1ccc(C(=O)Nc2nnc(-c3ccco3)o2)cc1	n	n	n	20.6µM	u
O=C(OCC#CCSc1nnc(-c2cccc3ccccc23)o1)C1CCC1	n	x	x	x	n
SMILES	A549 viability	Nrf2 activator	mIDH1 inhibitor	ELG1 repair inh	Nrf2 block
CCCCN1CC(=O)N2[C@H](c3ccc(OC)cc3)[C@@H]3C(=O)N(CC)C(=O)[C@@H]3[C@]2(C)C1=O	n	n	n	n	n
Cc1ccc(C)c(N2CCN(Cc3nnc(-c4ccc5c(c4)OCO5)o3)CC2)c1	n	n	n	x	n
CCCCc1c(C)nc2c(-c3ccc(OC)cc3)c(C)[nH]n2c1=O	n	n	n	x	21µM
CCN(CC)S(=O)(=O)c1ccc(N2CCOCC2)c(NC(=S)NC(=O)c2ccco2)c1	n	n	n	16µM	n
CCC(=NCCc1c(C)[nH]c2ccc(OC(F)(F)F)cc12)C1=C(O)CC(c2ccccc2)CC1=O (stereo not given)	u	n	n	u	21µM
CCOC(=O)C1CCN(C(=O)c2cc3c(-c4ccc(OC)c(OC)c4)nn(C)c3s2)CC1	n	n	n	u	n
Cc1ccc(S(=O)(=O)N2CCN(S(=O)(=O)c3ccc4c(c3)OCCCO4)CC2)cc1	n	x	x	x	n
CN(C)N1C(N)=C(C#N)C(c2cccc3ccccc23)C2=C1CC(c1ccccc1)CC2=O (stereo not given)	u	n	n	16.4µM	u
CC1(C)CC(=O)c2sc(N3CCCCC3)nc2C1	n	n	n	u	u
COc1cc(OC)c(OC)cc1/C=C1\CCC/C(=C\c2cc(OC)c(OC)cc2OC)C1=O	u	n	n	15µM	u
CCc1c(C)nc2ncnn2c1N1CCC(C(=O)Nc2ccccc2)CC1	n[1.84 µM]	n	n	20.6µM	n
CCn1c(-c2cc(-c3ccc(C)cc3)nc3ccccc23)n[nH]c1=S	n	n	n	n	n
O=C(Nc1nccs1)c1ccc2ccccc2n1	n	u	n	u	u
C=CCNC(=O)C1CCC(CNc2nc(=S)[nH]c3ccccc23)CC1 (stereo not given)	n	n	n	n	u
COc1cccc(-c2nnc(NC(=O)c3ccc(S(=O)(=O)N4CCOCC4)cc3)o2)c1	n	n	n	u	11.6µM

Source: PubChem BioAssay (National Center for Advancing Translational Sciences (NCATS))
